From PubChem BioAssay (NCI)
Compounds without any hit were thinned out: in the full panel of roughly 79,000, 15% have a hit. Calls of active or inactive are those of the source. Cut-off read from the data, not from the text of the source: active = growth inhibition above about 70%; inactive = the rest.

Experiments:
[1] = NCI Yeast Anticancer Drug Screen. Data for the rad50 strain (AID 155);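 note: 0% = growth of vehicle-only cultures of the same strain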; settings: S. cerevisiae rad50 strain growth inhibition; at 50.0 µM; hits give high values
Outline: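 DNA repair mutant yeast, compound exposure, growth read-out; inhibition is taken relative to vehicle.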

[2] = NCI Yeast Anticancer Drug Screen. Data for the mec2-1 strain (AID 157); settings: S. cerevisiae mec2-1 strain, at 50.0 µM, hits give high values
Outline: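 Each compound was tested on mec2-1 yeast, a strain altered in DNA damage repair or cell cycle control. Growth inhibition is reported relative to vehicle.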

[3] = NCI Yeast Anticancer Drug Screen. Data for the sgs1 mgt1 strain (AID 161);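 note: 0% = growth of cultures given vehicle only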; settings: S. cerevisiae sgs1 mgt1 strain, at 50.0 µM, hits give high values
Outline: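 Test agents were incubated with a DNA-repair-mutant yeast strain. Growth was then read and compared against vehicle-treated controls.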

[4] = NCI Yeast Anticancer Drug Screen. Data for the cln2 rad14 strain (AID 165);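 note: 0% = growth equal to vehicle treated cultures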; settings: S. cerevisiae cln2 rad14 strain, at 50.0 µM, hits give high values
Outline: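 Test compounds were added to cln2 rad14 yeast cultures; inhibition of growth was then determined by comparison with vehicle treatment.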

[5] = NCI Yeast Anticancer Drug Screen. Data for the bub3 strain (AID 167); settings: S. cerevisiae bub3 mutant strain, at 50.0 µM, hits give high values
Outline: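 In this screen, a yeast mutant lacking normal mitotic checkpoint function is challenged with compound. Relative growth versus vehicle gives the inhibition value.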

[6] = NCI Yeast Anticancer Drug Screen. Data for the mlh1 rad18 strain (AID 175); settings: S. cerevisiae mlh1 rad18 strain growth inhibition; at 50.0 µM; hits give high values
Outline: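 Inhibition values reflect reduced growth of mutant yeast versus vehicle-treated controls following compound exposure; the mutations affect DNA damage repair.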

Measured: growth inhibition

CN=C1CC2CCCC1C2 (configuration not stated)
inactive: [1] -15.7% | [2] 0.85% | [3] -5.8% | [4] -6.1% | [5] -7.95% | [6] -15.4%

Cc1ccccc1NC=O
inactive: [1] -26% | [2] -19.2% | [3] -44.5% | [4] 5.9% | [5] -36.5% | [6] -13%

Cc1ccc([N+](=O)[O-])cc1NC(=O)Cc1ccccc1
inactive: [1] 4.05% | [2] 29.8% | [3] 1.45% | [4] -8% | [5] 18.3% | [6] 17.6%

O=C1C2C3CC(C4C5C=CC(C5)C34)C2C2C3CC(C12)C1C2C=CC(C2)C31 (configuration not stated)
inactive: [1] -19.1% | [2] -15.9% | [3] -24% | [4] 17.8% | [5] -9.15% | [6] -24.4%

COc1ccccc1NC(=O)/C(=C\n1c(=S)[nH]c2ccc([N+](=O)[O-])cc21)C(C)=O
inactive: [1] -9.7% | [2] -10.4% | [3] 2.55% | [4] -6.25% | [5] 4.95% | [6] -4.15%

CCCCCCCCCCCCCCCCCCOC(=O)C1CCCN1 (configuration not stated)
inactive: [1] -10% | [2] 22.9% | [3] 12.8% | [4] 3.15% | [5] 12.4% | [6] 8.6%

CCOC(=O)/C(C#N)=C/c1ccc(Br)cc1
inactive: [1] 15.7% | [2] 0.8% | [3] 0.3% | [4] -4.25% | [5] 7.5% | [6] 21.3%

COc1nc(NCCO)nc(OC)n1
inactive: [1] 3.35% | [2] -2.5% | [3] -16.5% | [4] -29.6% | [5] 4.65% | [6] -4.85%

COC1OC(CO)C(O)C(NC(=O)[C@H](Cc2ccccc2)NC(=O)OCc2ccccc2)C1O (some centres not stated)
inactive: [1] 16.6% | [2] 0.75% | [3] 0.95% | [4] 8.65% | [5] 0.45% | [6] 14%

CCOC(=O)N(C)N=NCCCl
inactive: [1] 15.2% | [2] 2.2% | [3] -5.05% | [4] -26.9% | [5] 8.2% | [6] -4.9%

S=C1N=C(Cl)/C(=C\c2ccccc2)N1
inactive: [1] -4.65% | [2] -23.9% | [3] 3.45% | [4] 24.1% | [5] 11.5% | [6] -14.4%

N#CCCN(CCC#N)S(=O)(=O)c1ccccc1
inactive: [1] -3% | [2] 5.65% | [3] -4.9% | [4] -4.2% | [5] 14.1% | [6] -15.6%

C=C1CN(CCc2ccccc2)C(=S)S1
inactive: [1] 55.6% | [2] 19.1% | [3] 22.4% | [4] 3.65% | [5] 1.35% | [6] 11.4%

C[N+]1(C)CCCC(CN2c3ccccc3Sc3ccccc32)C1 (configuration not stated)
inactive: [1] 10.8% | [2] -3.85% | [3] 7.85% | [4] -13.4% | [5] 5.9% | [6] 15.4%

Cc1cc(N(CCC#N)CCC#N)ccc1/C=C1N=C(/C=C/c2ccccc2)OC(=O)N\1
inactive: [1] 14.7% | [2] -5% | [3] 4.7% | [4] -10.1% | [5] 1.15% | [6] -13.7%

Cc1ccc2c(c1)[nH]c(=S)n2/C=C1\C(=O)Oc2ccccc2C1=O
inactive: [1] -43.8% | [2] -42.1% | [3] -44.4% | [4] -31.7% | [5] -42% | [6] -46%

COc1cc2c3c(c1)CCCN3CCC2
inactive: [1] -40.6% | [2] -17% | [3] -20.5% | [4] -4.95% | [5] 13.2% | [6] -17.6%

ON=C1c2cc(Cl)ccc2-c2ccc(Cl)cc21
inactive: [1] 5.25% | [2] 4.05% | [3] 18.1% | [4] -40.8% | [5] 5.45% | [6] 16.6%

COc1ccc2c(N=[N+]=[N-])cc(C)nc2c1
inactive: [1] -42.2% | [2] -1.45% | [3] -16.9% | [4] -57.5% | [5] 1.55% | [6] 20.4%

CC(C)(C)c1ccc2c(c1)C(O)(C#Cc1ccccc1)c1ccccc1C2(O)C#Cc1ccccc1 (configuration not stated)
inactive: [1] 11.6% | [2] -7.5% | [3] 1.5% | [4] 9.35% | [5] 0.05% | [6] 14.1%

CCOc1ccc(N2CCN(C(=O)Nc3ccccc3OC)CC2)cc1
inactive: [1] -4.1% | [2] -6.2% | [3] -1.8% | [4] -47.5% | [5] 21.1% | [6] -3.95%

Cc1cc(C)nc(N)c1
inactive: [1] 3.75% | [2] -11.8% | [3] -0.4% | [4] -21.8% | [5] -3.25% | [6] 3.05%

N=C(N)c1cccc(NC(=O)CCc2ccccc2)c1
inactive: [1] -7.3% | [2] -14.6% | [3] -17.8% | [4] -29.1% | [5] 0.95% | [6] 1.9%

NCC(=O)c1cc2ccccc2[n+]([O-])c1
inactive: [1] 1.6% | [2] -4.45% | [3] 1.8% | [4] -51.2% | [5] -8.5% | [6] -14.4%

CC(O)C1(O)C(O)CC(OC2c3cc4c(c(O)c3[C@@H]3C[C@@]2(C)OC32C=c3cc[nH]c3=N2)C(=O)c2cccc(O)c2C4=O)OC1C (some centres not stated)
inactive: [1] 63.5% | [2] 41.1% | [3] 60% | [4] 50.4% | [5] 52% | [6] 67.6%

O=c1c2ccccc2c(Cc2ccccc2)nn1C1CCCCCC1
inactive: [1] -14.2% | [2] 2% | [3] 30.9% | [4] -29.5% | [5] 27.1% | [6] 16.1%

COC(=O)c1c([N+](=O)[O-])ncn1[C@H]1OC[C@@H](OC(C)=O)[C@@H](OC(C)=O)[C@@H]1OC(C)=O
inactive: [1] -24.8% | [2] -8.6% | [3] -20.9% | [4] -0.8% | [5] -5.5% | [6] 1.55%

CCN(CC)C(=O)Cc1ccc2c3c(cccc13)CC2
inactive: [1] -2.45% | [2] -2.05% | [3] -1.75% | [4] -0.75% | [5] 1.6% | [6] 11.6%

C[N+]([O-])(CCO)Cc1ccccc1 (configuration not stated)
inactive: [1] -1.45% | [2] -17.8% | [3] -6.1% | [4] 0.95% | [5] 4.75% | [6] -14.3%

CCOC(=O)CCC1(C(=O)OCC)CCCC1=O (configuration not stated)
inactive: [1] -12.9% | [2] -21.3% | [3] -27.4% | [4] -9.7% | [5] 10.6% | [6] -19.3%

Cc1c2ccccc2c(CN2CC(O)CC2C(=O)O)c2ccccc12 (configuration not stated)
inactive: [2] 33.2% | [3] 63% | [5] 51.8%
active: [1] 70.6% | [4] 78.5% | [6] 93.8%

CCOc1ncnc2ccc(Cl)cc12
inactive: [1] -8.65% | [2] -3.7% | [3] -4.45% | [4] -18.1% | [5] 0.65% | [6] 0%

CN(C)CCSS(=O)(=O)O
inactive: [1] -4.9% | [2] -23.1% | [3] -26.3% | [4] 16.6% | [5] -19.1% | [6] -14.2%

Nc1nc(N)c(N=Nc2ccccc2[N+](=O)[O-])c(=O)[nH]1
inactive: [1] 5.85% | [2] -15.8% | [3] 2.4% | [4] -4.95% | [5] 11.1% | [6] -1.05%

S=c1c2ccccc2c(=S)n2n1CC=CC2
inactive: [1] 7.6% | [2] 6.95% | [3] 2.3% | [4] 0% | [5] 16.8% | [6] 15.7%

O=S(=O)(O)C(O)C(F)(F)C(F)(F)C(F)(F)F (configuration not stated)
inactive: [1] 16.2% | [2] -1.75% | [3] 22.9% | [4] -37.8% | [5] -30.6% | [6] 19.9%

OC(CBr)c1cc(-c2ccc(Cl)cc2)nc2c(-c3ccccc3)cccc12 (configuration not stated)
inactive: [1] -3% | [2] 3.85% | [3] -4.05% | [4] -25.4% | [5] 2.35% | [6] 28.7%

CCCCCCCCCCCCCCCCc1c(C)nc(N(C)C)oc1=O
inactive: [1] 18.8% | [2] 23% | [3] -4.4% | [4] 8.2% | [5] 21.1% | [6] 2.25%

CCOC(=O)[C@H]1Nc2c(cccc2[N+](=O)[O-])[C@H]2OCC[C@@H]12
inactive: [1] -12.8% | [2] -22.3% | [3] -0.45% | [4] 11.4% | [5] -22.6% | [6] -26.9%

Cc1cc(C)c(/C(O)=C/C(=S)N2CCOCC2)c(C)c1
inactive: [1] 33.5% | [2] 14.1% | [3] 43.1% | [4] -33% | [5] -15.3% | [6] 32.6%

CC(=O)OCC1CC=CCC1C (configuration not stated)
inactive: [1] 5.35% | [2] -15.7% | [3] -10.2% | [4] 1.75% | [5] 2.75% | [6] 1.5%

COC(=O)CC1(C)[C@H](O)[C@H]2OC(C)(C)O[C@H]2[C@@H]1O (some centres not stated)
inactive: [1] 7.7% | [2] -10.6% | [3] -18.2% | [4] -3.25% | [5] -7.5% | [6] 38.2%
